The test system of assay [1] is turtle Androgen Receptor (AR), gene 101947425. The assay is described as follows: ATG_trAR_XSP2: Attagene TRANS-FACTORIAL Multi-Species (XSP2) HepG2 Assay for turtle Androgen Receptor (AR) (AID 2283815). The gist of the method: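 Reporter transcripts were quantified via RT-PCR and capillary electrophoresis and fitted upward against DMSO. Transiently transfected human HepG2 cells carrying NR-Gal4 chimeras were exposed 24 h, with 3 nM 6-alpha-fluorotestosterone plus 1.5 nM norgestrel added.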

Assay [2] has as its target zebrafish Estrogen Receptor (ER1), esr1 (gene 259252) (UniProt P57717). The assay is described as follows: ATG_zfER1_XSP2: Attagene TRANS-FACTORIAL Multi-Species (XSP2) HepG2 Assay for zebrafish Estrogen Receptor (ER1) (AID 2283816). Summed up:
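After 24 h compound exposure, RNA from transfected HepG2 cells was reverse-transcribed and reporter transcripts resolved by capillary electrophoresis. The TRANS format reads exogenous zebrafish ER1-Gal4 chimera activity on GAL4-UAS elements; gain of signal against DMSO.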

Assay [3] addresses chicken Estrogen Receptor (ERa), ESR1 (gene 396099) (UniProt P06212). The assay is described as follows: ATG_chERa_XSP2: Attagene TRANS-FACTORIAL Multi-Species (XSP2) HepG2 Assay for chicken Estrogen Receptor (ERa) (AID 2283817).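 Also: actives raise reporter signal above DMSO so AC50 reflects ER activation.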 The gist of the method:
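Exogenous chicken ERa-Gal4 chimera activity was assessed in transfected human liver HepG2 cells after 24 h of treatment. Induced reporter mRNA was quantified fluorescently by capillary electrophoresis, with DMSO as baseline.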

Assay [4] relates to zebrafish Estrogen Receptor (ER2a), gene 317734. The assay is described as follows: ATG_zfER2a_XSP2: Attagene TRANS-FACTORIAL Multi-Species (XSP2) HepG2 Assay for zebrafish Estrogen Receptor (ER2a) (AID 2283818).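 Also: hits raise reporter mRNA so AC50 reflects activation of zebrafish ER2a.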 Summed up: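 Multiplexed trans-reporter readout: RT-PCR then capillary electrophoresis of reporter transcripts after 24 h compound treatment. Human HepG2 carries transfected zebrafish ER2a-Gal4 chimera; 3 nM 6-alpha-fluorotestosterone plus 1.5 nM norgestrel present. Induction scored against DMSO.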

For assay [5], the system named is chicken Androgen Receptor (AR), gene 422165. The assay is described as follows: ATG_chAR_XSP2: Attagene TRANS-FACTORIAL Multi-Species (XSP2) HepG2 Assay for chicken Androgen Receptor (AR) (AID 2283819).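 Also: hits raise reporter mRNA above DMSO so potency is for activation.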 Summed up: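 Readout is reporter mRNA induction via RT-PCR/capillary electrophoresis after 24 h chemical exposure, positive direction relative to DMSO. Transiently transfected HepG2 express chimeric chicken AR–GAL4; AR stimulated by 3 nM 6-alpha-fluorotestosterone and 1.5 nM norgestrel.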

For assay [6], the system named is frog Estrogen Receptor (ER), gene 398734. The assay is described as follows: ATG_frER1_XSP2: Attagene TRANS-FACTORIAL Multi-Species (XSP2) HepG2 Assay for frog Estrogen Receptor (ER) (AID 2283821).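 Also: hits raise reporter mRNA above DMSO baseline so potency means agonist or activator.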 Summed up: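 Gain-of-signal mRNA reporter assay, HepG2 human liver cells, 24 h dosing; transcripts read by fluorescent RT-PCR fragment analysis, DMSO as negative control.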

In assay [7] the test system is zebrafish Estrogen Receptor (ER2b), gene 317733. The assay is described as follows: ATG_zfER2b_XSP2: Attagene TRANS-FACTORIAL Multi-Species (XSP2) HepG2 Assay for zebrafish Estrogen Receptor (ER2b) (AID 2283823).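 Also: fitted upward as reporter gain over DMSO so potency reflects activation.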 Summed up:
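Cells used were HepG2, transiently transfected with chimeric nuclear receptor-Gal4 reporter units. After 24 h of chemical treatment, reporter transcripts were amplified by RT-PCR, labelled and sized by capillary electrophoresis, with induction analysed relative to DMSO.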

Assay [8] concerns frog Estrogen Receptor (ER2), gene 100174814. The assay is described as follows: ATG_frER2_XSP2: Attagene TRANS-FACTORIAL Multi-Species (XSP2) HepG2 Assay for frog Estrogen Receptor (ER2) (AID 2283828). The gist of the method: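 Induction of reporter mRNA, baseline set by DMSO, is the endpoint. The panel was run in transfected HepG2 cells over 24 h, with 3 nM 6-alpha-fluorotestosterone and 1.5 nM norgestrel present to stimulate androgen receptor.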

Assay [9] concerns the target Peroxisome proliferator-activated receptor gamma (Homo sapiens) (UniProt P37231). The assay is described as follows: ATG_hPPARg_XSP2: Attagene TRANS-FACTORIAL Multi-Species (XSP2) HepG2 Assay for human Peroxisome Proliferator-activated Receptor gamma (PPARg) (AID 2283829).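 Also: actives raise reporter mRNA above DMSO so AC50 reflects PPARg activation.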 Summed up:
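After transfecting HepG2 with GAL4-UAS reporter constructs, cells are dosed for 24 h; total RNA is reverse-transcribed, PCR-amplified, FAM-labeled, HpaI-digested and resolved by capillary electrophoresis. Activity is measured as mRNA induction relative to DMSO.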

The target in assay [10] is mouse Peroxisome Proliferator-activated Receptor gamma (PPARg), Pparg (gene 19016) (UniProt P37238). The assay is described as follows: ATG_mPPARg_XSP2: Attagene TRANS-FACTORIAL Multi-Species (XSP2) HepG2 Assay for mouse Peroxisome Proliferator-activated Receptor gamma (PPARg) (AID 2283830).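 Also: hits are gains in reporter mRNA above DMSO so AC50 marks activation.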 The gist of the method:
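Multiplexed TRANS reporter readout: after 24 h chemical exposure of transfected HepG2 cells (with 3 nM 6-alpha-fluorotestosterone, 1.5 nM norgestrel present), RNA reverse-transcribed, amplified, 6-FAM-labelled and resolved by capillary electrophoresis; mouse PPARg-Gal4 induction scored against DMSO.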

Assay [11] deals with Nuclear receptor subfamily 1 group I member 2 (Mus musculus) (UniProt O54915). The assay is described as follows: ATG_mPXR_XSP2: Attagene TRANS-FACTORIAL Multi-Species (XSP1) HepG2 Assay for mouse Pregnane X Receptor (PXR) (AID 2283831). Summed up:
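Reporter transcripts were quantified by RT-PCR, FAM primer extension, HpaI digestion and capillary electrophoresis after 24 h of chemical exposure in transiently transfected HepG2 cells carrying chimeric receptor-GAL4 constructs; DMSO served as baseline.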

Assay [12] concerns the target zebrafish Thyroid Hormone Receptor alpha (TRa), thraa (gene 30670) (UniProt Q98867). The assay is described as follows: ATG_zfTRa_XSP2: Attagene TRANS-FACTORIAL Multi-Species (XSP1) HepG2 Assay for zebrafish Thyroid Hormone Receptor alpha (TRa) (AID 2283832).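 Also: actives raise zebrafish TRa-Gal4 reporter transcript above DMSO baseline.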 Summed up: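 Chimeric zebrafish TRa-Gal4 activity read in transfected human HepG2 as GAL4-UAS reporter transcripts, 24 h post-dose, via RT-PCR with labeled primer extension and capillary electrophoresis. Medium also carries 3 nM 6-alpha-fluorotestosterone and 1.5 nM norgestrel; DMSO baseline.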

For assay [13], the system named is zebrafish Peroxisome Proliferator-activated Receptor gamma (PPARg), gene 557037. The assay is described as follows: ATG_zfPPARg_XSP2: Attagene TRANS-FACTORIAL Multi-Species (XSP2) HepG2 Assay for zebrafish Peroxisome Proliferator-activated Receptor gamma (PPARg) (AID 2283833).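 Also: actives increase reporter signal over DMSO so AC50 reflects activation.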 The gist of the method: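 Multi-species TRANS format in HepG2, 24 h dosing; medium also contained 3 nM 6-alpha-fluorotestosterone and 1.5 nM norgestrel to stimulate androgen receptor. Zebrafish PPARg-GAL4 induced reporter mRNA was measured by RT-PCR/capillary electrophoresis.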

In assay [14] the test system is turtle Thyroid Hormone Receptor, alpha (TRa), gene 101949057. The assay is described as follows: ATG_trTRa_XSP2: Attagene TRANS-FACTORIAL Multi-Species (XSP1) HepG2 Assay for turtle Thyroid Hormone Receptor, alpha (TRa) (AID 2283834).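 Also: hits raise reporter mRNA over the DMSO baseline so AC50 marks activators.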 The gist of the method:
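Transfection of HepG2 with multiple reporter transcription units, then chemical dosing for 24 h. Total RNA was reverse-transcribed, reporter sequences PCR-amplified and FAM-labelled, then sized by capillary electrophoresis. DMSO served as baseline.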

Assay [15] is described as follows: ATG_M_61_XSP2: Attagene TRANS-FACTORIAL Multi-Species (XSP2) HepG2 Assay for M61 Transcription Factor (Internal Marker) (AID 2283835; active = hit-call score of the fitted dose curve at least 0.9, where 1 is the maximum; inactive = score below 0.9;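 also: active means a rise in signal above the DMSO baseline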). Summed up: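 Signal was mRNA induction detected as fluorescence after RT-PCR and capillary electrophoresis, analysed in the gain direction with DMSO as baseline. HepG2 cells transiently carrying reporter constructs received chemicals for 24 h.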

Assay [16] concerns the target Estrogen receptor (Homo sapiens) (UniProt P03372). The assay is described as follows: ATG_hERa_XSP2: Attagene TRANS-FACTORIAL Multi-Species (XSP2) HepG2 Assay for human Estrogen Receptor (ERa) (AID 2283827). Summed up: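 Trans-activation of exogenous human ERa-Gal4 chimera read in HepG2 as reporter transcript after 24 h exposure; medium included 3 nM 6-alpha-fluorotestosterone and 1.5 nM norgestrel. Quantified by RT-PCR with capillary electrophoresis, positive-direction fitting against DMSO.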

Assay [17] can be described thus: ATG_M_19_XSP2: Attagene TRANS-FACTORIAL Multi-Species (XSP2) HepG2 Assay for M32 Transcription Factor (Internal Marker) (AID 2283822). Summed up:
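Internal background marker in a multi-species nuclear receptor TRANS panel: transfected HepG2 cells exposed 24 h, with 3 nM 6-alpha-fluorotestosterone and 1.5 nM norgestrel present. Readout is RT-PCR of reporter transcripts resolved by capillary electrophoresis, gain-of-signal versus DMSO.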

Assay [18] in a line: ATG_M_32_XSP2: Attagene TRANS-FACTORIAL Multi-Species (XSP2) HepG2 Assay for M19 Transcription Factor (Internal Marker) (AID 2283826). Summed up:
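Transfected HepG2 (multiplexed GAL4-UAS reporters), 24 h chemical exposure, 3 nM 6-alpha-fluorotestosterone + 1.5 nM norgestrel added. RNA → oligo(dT) RT → PCR → 6-FAM primer extension → HpaI cut → CE. Fitted upward vs DMSO.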

Values joined by “and” are separate entries in the source; they are usually repeats but may differ in a detail not shown here. Equal entries are not always repeated. Inconclusive results are not listed. Some compounds were tested as several samples or in several runs, with calls that do not always agree. Active and inactive are the calls of the source. The calls were made as follows, unless noted: active = hit-call score of the fitted dose curve at least 0.9, where 1 is the maximum; inconclusive = response in the unintended direction; inactive = score below 0.9.

Sequence of Nuclear receptor subfamily 1 group I member 2 (Mus musculus) (O54915 whole entry, looked up, the tested form may be a part): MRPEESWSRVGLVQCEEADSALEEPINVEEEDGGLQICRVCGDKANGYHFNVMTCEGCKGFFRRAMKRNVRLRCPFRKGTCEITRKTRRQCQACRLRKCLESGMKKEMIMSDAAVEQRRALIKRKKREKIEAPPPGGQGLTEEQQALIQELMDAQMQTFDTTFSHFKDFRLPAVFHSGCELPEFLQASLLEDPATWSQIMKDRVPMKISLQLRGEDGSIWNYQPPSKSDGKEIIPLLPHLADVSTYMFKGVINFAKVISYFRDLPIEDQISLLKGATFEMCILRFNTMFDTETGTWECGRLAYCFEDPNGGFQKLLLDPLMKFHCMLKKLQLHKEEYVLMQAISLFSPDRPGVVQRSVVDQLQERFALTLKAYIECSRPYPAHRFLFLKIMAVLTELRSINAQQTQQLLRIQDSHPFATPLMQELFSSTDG
Sequence of mouse Peroxisome Proliferator-activated Receptor gamma (PPARg), Pparg (gene 19016) (P37238 whole entry, looked up, the tested form may be a part): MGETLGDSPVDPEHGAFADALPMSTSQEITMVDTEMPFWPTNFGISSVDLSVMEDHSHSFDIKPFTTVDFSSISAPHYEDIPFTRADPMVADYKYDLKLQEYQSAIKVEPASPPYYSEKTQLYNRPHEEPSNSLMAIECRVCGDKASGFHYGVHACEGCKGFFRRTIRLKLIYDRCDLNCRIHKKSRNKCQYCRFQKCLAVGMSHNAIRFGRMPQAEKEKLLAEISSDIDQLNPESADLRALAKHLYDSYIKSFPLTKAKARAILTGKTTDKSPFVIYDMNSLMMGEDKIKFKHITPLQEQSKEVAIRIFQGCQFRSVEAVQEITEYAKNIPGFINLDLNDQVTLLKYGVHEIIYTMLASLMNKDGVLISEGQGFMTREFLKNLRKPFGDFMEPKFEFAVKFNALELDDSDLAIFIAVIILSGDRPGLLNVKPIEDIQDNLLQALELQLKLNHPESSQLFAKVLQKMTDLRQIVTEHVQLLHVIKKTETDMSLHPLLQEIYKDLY
Sequence of zebrafish Estrogen Receptor (ER1), esr1 (gene 259252) (P57717 whole entry, looked up, the tested form may be a part): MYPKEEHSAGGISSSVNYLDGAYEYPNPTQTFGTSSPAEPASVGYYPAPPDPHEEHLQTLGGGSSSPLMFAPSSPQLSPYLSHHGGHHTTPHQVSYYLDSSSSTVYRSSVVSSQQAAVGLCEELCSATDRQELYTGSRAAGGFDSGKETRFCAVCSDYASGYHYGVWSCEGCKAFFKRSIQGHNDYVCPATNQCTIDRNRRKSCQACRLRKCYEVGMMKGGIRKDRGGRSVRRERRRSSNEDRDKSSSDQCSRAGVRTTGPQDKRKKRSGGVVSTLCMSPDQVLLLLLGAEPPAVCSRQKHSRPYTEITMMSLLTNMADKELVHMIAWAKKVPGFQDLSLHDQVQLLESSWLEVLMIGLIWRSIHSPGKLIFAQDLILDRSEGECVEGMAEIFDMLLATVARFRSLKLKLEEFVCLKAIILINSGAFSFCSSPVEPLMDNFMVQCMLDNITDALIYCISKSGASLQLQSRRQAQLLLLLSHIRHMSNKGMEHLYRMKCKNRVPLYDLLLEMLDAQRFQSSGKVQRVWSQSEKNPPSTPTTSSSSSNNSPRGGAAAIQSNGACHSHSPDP
Sequence of Peroxisome proliferator-activated receptor gamma (Homo sapiens) (P37231 whole entry, looked up, the tested form may be a part): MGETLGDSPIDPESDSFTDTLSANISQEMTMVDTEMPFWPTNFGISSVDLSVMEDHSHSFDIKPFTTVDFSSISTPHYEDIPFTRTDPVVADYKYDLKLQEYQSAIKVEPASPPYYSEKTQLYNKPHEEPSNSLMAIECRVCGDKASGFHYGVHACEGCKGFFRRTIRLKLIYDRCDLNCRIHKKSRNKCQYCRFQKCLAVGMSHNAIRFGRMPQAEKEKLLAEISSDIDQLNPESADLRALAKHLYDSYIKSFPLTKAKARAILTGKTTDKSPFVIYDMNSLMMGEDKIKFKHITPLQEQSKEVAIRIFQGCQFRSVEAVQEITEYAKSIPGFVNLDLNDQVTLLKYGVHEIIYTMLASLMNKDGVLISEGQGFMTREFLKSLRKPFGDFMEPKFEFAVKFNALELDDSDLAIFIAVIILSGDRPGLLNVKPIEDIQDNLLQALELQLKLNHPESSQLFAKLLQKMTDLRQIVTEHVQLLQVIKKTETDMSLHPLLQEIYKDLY
Sequence of zebrafish Thyroid Hormone Receptor alpha (TRa), thraa (gene 30670) (Q98867 whole entry, looked up, the tested form may be a part): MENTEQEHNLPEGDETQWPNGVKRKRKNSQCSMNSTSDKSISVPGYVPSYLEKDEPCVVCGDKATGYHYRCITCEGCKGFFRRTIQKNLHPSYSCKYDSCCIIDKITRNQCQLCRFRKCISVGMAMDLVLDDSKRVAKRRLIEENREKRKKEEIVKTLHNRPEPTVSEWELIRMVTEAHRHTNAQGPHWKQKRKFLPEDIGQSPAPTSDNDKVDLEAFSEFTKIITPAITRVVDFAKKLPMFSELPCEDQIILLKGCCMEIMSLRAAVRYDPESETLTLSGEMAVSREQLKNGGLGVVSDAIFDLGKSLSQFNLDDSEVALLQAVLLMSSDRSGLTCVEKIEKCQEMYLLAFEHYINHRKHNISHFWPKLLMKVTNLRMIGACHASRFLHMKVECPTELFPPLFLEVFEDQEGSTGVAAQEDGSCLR
Sequence of chicken Estrogen Receptor (ERa), ESR1 (gene 396099) (P06212 whole entry, looked up, the tested form may be a part): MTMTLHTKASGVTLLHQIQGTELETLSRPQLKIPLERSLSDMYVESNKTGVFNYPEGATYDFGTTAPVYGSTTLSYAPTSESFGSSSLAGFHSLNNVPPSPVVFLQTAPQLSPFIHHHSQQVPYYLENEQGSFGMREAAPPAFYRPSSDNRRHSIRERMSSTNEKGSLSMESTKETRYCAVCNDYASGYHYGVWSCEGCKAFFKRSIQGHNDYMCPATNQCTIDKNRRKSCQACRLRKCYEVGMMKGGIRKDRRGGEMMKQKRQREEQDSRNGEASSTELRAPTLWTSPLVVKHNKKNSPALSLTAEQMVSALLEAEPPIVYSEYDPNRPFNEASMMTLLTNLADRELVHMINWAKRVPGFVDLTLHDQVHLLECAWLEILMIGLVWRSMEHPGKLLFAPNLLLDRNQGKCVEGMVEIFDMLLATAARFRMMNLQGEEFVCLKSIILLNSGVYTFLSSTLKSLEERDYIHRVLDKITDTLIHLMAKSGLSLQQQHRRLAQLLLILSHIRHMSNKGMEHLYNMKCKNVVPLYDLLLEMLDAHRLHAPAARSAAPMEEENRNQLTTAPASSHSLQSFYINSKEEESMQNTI
Sequence of Estrogen receptor (Homo sapiens) (P03372 whole entry, looked up, the tested form may be a part): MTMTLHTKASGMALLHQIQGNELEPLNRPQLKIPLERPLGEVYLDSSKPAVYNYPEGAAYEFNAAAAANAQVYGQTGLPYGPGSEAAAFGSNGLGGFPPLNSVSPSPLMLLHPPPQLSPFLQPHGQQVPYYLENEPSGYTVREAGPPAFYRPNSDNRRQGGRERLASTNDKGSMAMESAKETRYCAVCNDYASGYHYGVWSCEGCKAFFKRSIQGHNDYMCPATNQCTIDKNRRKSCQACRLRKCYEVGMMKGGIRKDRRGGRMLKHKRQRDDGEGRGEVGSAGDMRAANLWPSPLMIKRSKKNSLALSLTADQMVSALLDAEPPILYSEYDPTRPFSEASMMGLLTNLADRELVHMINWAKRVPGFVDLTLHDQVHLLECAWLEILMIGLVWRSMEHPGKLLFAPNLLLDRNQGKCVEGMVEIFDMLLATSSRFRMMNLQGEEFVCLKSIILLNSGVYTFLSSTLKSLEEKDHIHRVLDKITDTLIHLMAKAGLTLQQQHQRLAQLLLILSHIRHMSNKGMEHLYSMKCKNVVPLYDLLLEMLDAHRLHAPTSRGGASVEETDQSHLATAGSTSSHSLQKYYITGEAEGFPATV

Take `CCOP(=S)(OCC)O/N=C(\C#N)c1ccccc1`: the call in assay [1], in assay [2], in assay [4], in assay [5], in assay [6] and in [12] was inactive. Further, the compound was called inactive in [13], in assay [14] and in [15]. The AC50 (commonly the midpoint of the concentration-response curve, whichever way the signal moves) in assay [2] was 6.85 µM (active); in assay [3], 6.64 µM (active) and 5.37 µM (active); in assay [4], 4.38 µM (active); in assay [5], 17.8 µM (active); in assay [7] it was 19 µM (active) and 8.31 µM (active); in assay [8] it was 16.1 µM (active) and 2.28 µM (active). The half-maximal activity concentration (AC50) in assay [9] is 27.4 µM (active) and 10.3 µM (active); in [10] it was 22.4 µM (active) and 15.5 µM (active); in [11], 4.3 µM (active) and 2.37 µM (active).

Consider `CC(O)(CS(=O)(=O)c1ccc(F)cc1)C(=O)Nc1ccc(C#N)c(C(F)(F)F)c1` (stereo not given), for which the compound was classed as inactive in assay [2], in [3], in [4], in [6], in [7] and in assay [16]. The call in [8], in [9], in [10], in assay [12], in assay [13] and in assay [14] was inactive. Besides, in assay [15], the compound was classed as inactive. The AC50 is 50.4 µM (active) in assay [7], 46.2 µM (active) in assay [10] and 4.25 µM (active) in assay [11].

On to `O=c1oc2ccccc2c(O)c1C(CC(O)c1ccc(-c2ccc(Br)cc2)cc1)c1ccccc1` (stereo not given), for which the compound was called inactive in [2], in assay [5], in assay [17], in assay [7], in [18] and in assay [8]. Further, in assay [14], the compound was classed as inactive. Further, the AC50 is 1.64 µM (active) in assay [9], 2.5 µM (active) in assay [10], 31.6 µM (active) in [11] and 6.09 µM (active) in assay [13].

Source of the values: PubChem BioAssay (EPA / NIEHS).
